This is one part of a sample in which hits are shown more often than they occur.
12-LOX inh = Primary qHTS assay for inhibitors of human arachidonate 12S-lipoxygenase (ALOX12): Round 2; Polyunsaturated fatty acid lipoxygenase ALOX12 (Homo sapiens), P18054; purified 12hLO, xylenol orange hydroperoxide absorbance; Potency, µM (titrated, usually from 108 µM), for the others: at the top dose activity change, negative = inhibition, usual class: inhibitors; 1.1% of 580,000 active; further: potency means the concentration at half of the fitted maximal effect
Target sequence (P18054 whole entry, looked up): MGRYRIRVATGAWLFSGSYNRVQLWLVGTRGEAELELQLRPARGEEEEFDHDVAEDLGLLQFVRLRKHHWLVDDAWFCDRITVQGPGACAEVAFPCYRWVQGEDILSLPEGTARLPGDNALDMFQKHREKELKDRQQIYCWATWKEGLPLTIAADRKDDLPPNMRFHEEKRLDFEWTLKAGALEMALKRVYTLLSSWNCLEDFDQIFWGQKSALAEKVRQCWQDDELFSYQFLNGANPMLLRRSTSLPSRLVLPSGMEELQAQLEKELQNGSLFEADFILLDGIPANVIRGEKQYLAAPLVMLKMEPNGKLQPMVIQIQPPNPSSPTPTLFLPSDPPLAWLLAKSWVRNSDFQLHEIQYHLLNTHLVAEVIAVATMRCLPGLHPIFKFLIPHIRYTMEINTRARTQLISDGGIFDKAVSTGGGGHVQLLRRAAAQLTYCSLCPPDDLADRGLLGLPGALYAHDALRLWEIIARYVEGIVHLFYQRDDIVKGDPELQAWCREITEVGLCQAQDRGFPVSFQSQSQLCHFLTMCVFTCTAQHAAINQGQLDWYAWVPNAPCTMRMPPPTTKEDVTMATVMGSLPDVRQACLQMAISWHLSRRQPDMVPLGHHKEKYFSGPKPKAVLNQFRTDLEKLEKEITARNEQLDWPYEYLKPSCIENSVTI
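Purified human 12hLO at 150 nM in 25 mM Hepes, 0.01% Triton X-100, pH 7.0, preincubated 15 min at room temperature with compound. Reaction started with 40 uM arachidonic acid, 30 min at room temperature. Hydroperoxide measured by Fe-xylenol orange, 573/405 nm absorbance ratio.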
DT40 TDP1 no CPT = qHTS for Inhibitors of human tyrosyl-DNA phosphodiesterase 1 (TDP1): qHTS in cells in absence of CPT; DT40 Tdp1-/- hTDP1 cells, no CPT, ATP luminescence, 48 h; Potency, µM (highest dose often 46.2 µM), without a hit: at the highest dose activity change, negative = growth inhibition, usual class: inhibitors; 15% of 420,000 active; further: potency means the concentration at half of the fitted maximal effect; nearly all actives have a fitted effect of over 55% in size
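Luminescent ATP content (CellTiter-Glo) served as the growth readout. Knockout chicken DT40 cells expressing human TDP1 were exposed to compounds without camptothecin for a minimum 48 hr at 37 °C.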
TDP1 cell CPT = qHTS for Inhibitors of human tyrosyl-DNA phosphodiesterase 1 (TDP1): qHTS in cells in presence of CPT. chicken DT40 Tdp1-/-;hTDP1 cells + 20 nM CPT, ATP luminescence, 48 h. Potency, µM (top dose mostly 46.2 µM), for inactives: top-dose activity change, negative = growth inhibition, most hits filed as inhibitors. AID 686979, 2013. 12% of 420,000 active; further: potency means the concentration at half of the fitted maximal effect; nearly all actives have a fitted effect of over 55% in size
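Chicken DT40 Tdp1-/- cells complemented with human TDP1, 400 cells/well, exposed to compounds plus 20 nM camptothecin for at least 48 h at 37 C; viability read as ATP content by CellTiter-Glo luminescence.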
IL-1B inflam inh = qHTS for Inhibitors of Inflammasome Signaling: IL-1-beta AlphaLISA Primary Screen | THP-1 LPS/ATP IL-1B secretion, AlphaLISA, 16 h; hits give low values | activity change, % at 57.5 µM | 4.7% of 360,000 active | AID 743279, 2014; in the data active means activity change below about -50%; inconclusive means mostly about -30% to -49%
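Secreted IL-1B measured by AlphaLISA bead assay after 16 h compound exposure of THP-1 cells; compounds (final up to 57.5 uM) added 1 h before LPS (250 ng/mL) and ATP (1.25 mM) stimulation; lower signal means less secretion.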
HT1080 IDH1KD tx = qHTS for induction of synthetic lethality in tumor cells producing 2HG: qHTS for the HT-1080-IDH1KD cell line | 2% of 360,000 active | HT-1080 IDH1 knockdown viability, ATP luminescence, 48 h | Potency, µM (series often up to 46.1 µM), for the others: top-dose activity, negative = toxicity, actives largely listed as cytotoxic;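 further: potency means the concentration at half of the fitted maximal effect; 0% = DMSO wells and -100% = cell-free medium wells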
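CellTiter-Glo luminescence after 48 h compound exposure at 37 degrees C of IDH1-knockdown HT-1080 cells in 5% FBS RPMI. %Activity scaled between DMSO wells and cell-free media wells, with curves fitted and assigned curve classes.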
HT1080-NT tox = qHTS for induction of synthetic lethality in tumor cells producing 2HG: qHTS for the HT-1080-NT fibrosarcoma cell line | Potency, µM (titrated, usually from 46.1 µM), for the others: at the top dose activity, negative = less viability, hits mostly cytotoxic | 1.6% of 360,000 active | HT-1080-NT fibrosarcoma viability, CellTiter-Glo ATP luminescence, 48 h;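 further: NT is the 2HG producing partner of a matched IDH1 knockdown line; potency means the concentration at half of the fitted maximal effect; 0% = DMSO-treated cells and -100% = media-only wells without cells; nearly all actives have a fitted effect of over 55% in size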
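Toxicity toward the 2HG-producing NT line was scored as %Activity, normalised to DMSO and no-cell wells, from CellTiter-Glo luminescence after 48 hours' treatment.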
Starred values were filed as active, the others as inactive; i = inactive; ? = inconclusive; . = no result given; [ ] = another dose, or the depositor's remark. Unless noted, the call rests on the fitted dose curve; in most records, active means well fitted curve in the direction sought with a large enough effect; inconclusive means small, poorly fitted or top-dose-only effect, or another doubt; inactive means no such curve, though single readings can be large; an effect the other way counts as inactive or inconclusive. Unless noted, on the % scale 0 is the no-effect control and ±100 the full control effect.

SMILES	12-LOX inh	DT40 TDP1 no CPT	TDP1 cell CPT	IL-1B inflam inh	HT1080 IDH1KD tx	HT1080-NT tox
CCOc1ccc(C(=O)Nc2cc(C)ccc2OCc2cc(=O)n3oc(C)cc3n2)cc1	6%	.	.	.	.	.
CC(NC1CCN(Cc2ccccc2)CC1)c1ccc(F)cc1 (stereo unspecified)	?	?	?	?	-23%	-21%
O=C(NC1CC1)C1=C[C@H](c2ccccc2)C[C@H](OCc2ccc(CO)cc2)O1	2%	?	?	-24	-4%	3%
O=C(Nc1ccccc1Cl)c1ccc([N+](=O)[O-])o1	?	29µM*	?	-97*	21µM*	?
COc1ccc(CCNC(=O)c2cc3c(=O)n(C)c4ccccc4c3s2)cc1OC	-22%	?	-7%	.	.	.
COc1ccccc1NC(=S)N(Cc1ccco1)Cc1cc2cc(C)cc(C)c2[nH]c1=O	?	10µM*	10µM*	20	?	?
Cc1cc(NCC(c2ccccc2)c2ccccc2)n2ncnc2n1	-5%	?	?	29	-6%	7%
Cc1cccc(OCC(=O)Nc2cc(C)on2)c1	106%	18%	3%	12	20%	25%
CCc1nn2c(=O)cc(COC(=O)c3ccc(NC(=O)CCc4ccccc4)cc3)nc2s1	-10%	9.2µM*	23µM*	.	.	.
Cc1ccccc1CN1C[C@@H]2[C@H](C1)N(Cc1ccccc1)C(=O)C(C)(C)[S+]2(=O)[O-]	4%[176 µM]	.	.	.	.	.
C=CCOC(=O)Oc1ccc2c(=O)c(Oc3ccc(CC)cc3)c(C(F)(F)F)oc2c1	0%	.	.	.	.	.
COc1ccc(C)cc1-n1nnnc1SCC(=O)c1ccc2c(c1)OCCO2	0%	?	18µM*	-13	-5%	0%
CCN(CC)c1cc(C)c2cc(NC(=O)c3cccs3)ccc2n1	4%	23µM*	16µM*	.	-1%	?
COc1ccc(C(=O)c2sc(Nc3ccccc3)nc2C)cc1	?	?	?	-70*	?	-18%
COc1ccc(C(C)(C)C)cc1NC(=O)COC(=O)c1ccc2c(c1)NC(=O)CS2	8%	.	.	.	.	.
Cn1cc(C(=O)N2CCC3(CC2)NCCc2c3[nH]c3ccccc23)cn1	10%	.	.	.	.	.
CCCCN1C(=O)C(CC(=O)NC2CC2)CC(C(=O)N(CC)CC)=C1C (stereo unspecified)	16%	0%	-4%	-6	0%	2%
COCCNC(=S)N/N=C(\C)c1cc2ccccc2o1	?	18µM*	?	12	15%	18%
CC1(C)CC(=O)c2cc(-c3nc(-c4ccc(F)cc4)cs3)c(=O)[nH]c2C1	50µM*	-25%	-19%	.	.	.
COc1ccc(-c2cc(C(F)(F)F)nc(SCCC(=O)Nc3ccc(OC)c(OC)c3)n2)cc1	-7%	15µM*	13µM*	.	.	.
Clc1ccc(-c2noc(CSc3nnc(-c4ccncc4)n3-c3ccccc3)n2)cc1	18%	?	?	-56*	?	?
COc1cc(NC(=O)CN2C(=O)NC3(CCOCC3)C2=O)cc(OC)c1	5%	.	.	.	.	.
CCN(CC)C(=O)COc1ccc2oc(C)c(C(=O)OC(C)C)c2c1	-10%	16µM*	?	28	8%	7%
COc1ccc(-c2sc3ccc(N4CCOCC4)cc3c2C#Cc2ccsc2)cc1	-24%	?	18µM*	5	-21%	-22%
COc1ccccc1N1CCN(Cc2cnc3ccc(Cl)cn23)CC1	26%	13µM*	23µM*	22	-1%	9%
SMILES	12-LOX inh	DT40 TDP1 no CPT	TDP1 cell CPT	IL-1B inflam inh	HT1080 IDH1KD tx	HT1080-NT tox
CCCCN(C(=O)c1c(CC)noc1C)c1c(N)n(CCCC)c(=O)[nH]c1=O	-16%	-20%	-17%	15	12%	4%
Cc1onc(-c2ccccc2)c1C(=O)N/N=C/c1ccc([N+](=O)[O-])s1	?	13µM*	16µM*	-13	?	-8%
COc1ccc2oc(=O)c(-c3nnc(NCc4ccco4)s3)cc2c1	0%	3.7µM*	5.8µM*	-27	?	-21%
O=C(OCn1ncc(Br)c(Br)c1=O)c1ccc(F)cc1	.	1µM*	1µM*	-97*	12µM*	21µM*
Cc1ccc2nc(C)c(C(=O)NCc3ccc(N4CCC(C)CC4)nc3)cc2c1	14%	.	.	.	.	.
Cc1ccc(C(=O)N2CCN(c3ccc4c(c3)C3CC4CCN3C(=O)OCc3ccccc3)CC2)cc1 (stereo unspecified)	?	15µM*	16µM*	-4	?	?
O=C(/C=C/c1ccc2c(c1)OCO2)N1CCOCC1	0%	-6%	-11%	9	-3%	-2%
O=[N+]([O-])c1cccc(Br)c1	-8%	.	.	.	.	.
Cc1cc(C2C(C#N)=C(N)Oc3n[nH]c(C)c32)c(C)s1 (stereo unspecified)	?	?	8.2µM*	?	-12%	?
Cc1cc(C)c(OC(=O)c2cccc(C#N)c2)c(C)c1	-36%	.	.	.	.	.
Cc1cc(-c2ccccc2)cc(C)n1	0%	-12%	-1%	8	14%	8%
Cc1ccc(C(=O)C(C)Oc2cccc(NC(=O)c3ccco3)c2)cc1 (stereo unspecified)	0%	26µM*	?	-17	0%	-1%

Source: PubChem BioAssay
